We go through 40 compounds from PubChem BioAssay (Tox21).

Records with an inconclusive call do not appear. Unmarked numbers belong to inactive results. The source made the active and inactive calls. The call rests on the fitted dose curve; in most records, active means well fitted cell-killing curve with a large enough effect in the repeat runs; inconclusive means weak or mixed curves; inactive means no such curve, though single readings can be large or run the other way.
On the % scale 0 is the no-effect control and ±100 the full control effect; potency means the concentration at half of the fitted maximal effect.

A short description of the assay: qHTS assay to identify small molecule agonists of the peroxisome proliferator-activated receptor delta (PPARd) signaling pathway - cell viability counter screen (AID 743211). Further: nearly all actives have a fitted effect of over 55% in size. As to conditions: PPARd-bla HEK293H viability, CellTiter-Glo luminescence, 17 h; series mostly up to 62.6 µM; activity change, negative = cytotoxicity: at the top concentration. An excerpt:
U.S. Tox21 Program National Center for Advancing Translational Sciences [NCATS] NIH Chemical Genomics Center [NCGC] U.S. Environmental Protection Agency [EPA] National Institutes of Environmental Health Sciences [NIEHS] National Toxicology Program [NTP] U.S. Food and Drug Administration [FDA] Tox21 Assay Overview: The peroxisome proliferator-activated receptors (PPARs) are lipid-activated transcription factors of the nuclear receptor superfamily with three distinct subtypes namely PPAR alpha, PPAR delta (PPARd) and PPAR gamma. All these subtypes heterodimerizes with Retinoid X receptor (RXR) and have different physiological functions. […] To identify the compounds that activate PPAR-delta signaling, GeneBLAzer PPAR delta UAS-bla HEK293H cell line (Invitrogen, Carlsbad, CA, USA) containing a beta-lactamase reporter gene under the control of an Upstream Activator Sequence (UAS) was used to screen the Tox21 compound library. The cytotoxicity of the Tox21 compound library against the PPARd-bla cell line was tested in parallel by measuring the cell viability using CellTiter-Glo assay (Promega, Madison, WI) in the same wells.
Tox21 Assay Protocol Summary: PPARd-bla cells were dispensed at 3000 cells/6uL/well in 1536-well black wall/clear bottom plates using a Multidrop Combi (Thermo Fisher Scientific, Waltham, MA) dispenser. After the assay plates were incubated at 37 C and 5% CO2 for 5 h, 23 nL of compounds dissolved in DMSO, positive controls or DMSO only was transferred to the assay plate by a Pintool station (Kalypsys, San Diego, CA). The assay plates were incubated at 37C for 17 h. After 1 uL of LiveBLAzerTM B/G FRET substrate was added using a Bioraptr Flying Reagent Dispenser (FRD) workstation (Beckman Coulter, Indianapolis, IN, USA), the plates were incubated at room temperature for 2 h, and fluorescence intensity was measured by an Envision plate reader (PerkinElmer, Shelton, CT). For cell viability readout that measures cytotoxicity, 3 ul/well of CellTiter-Glo reagent was added into the assay plates using a Bioraptr FRD. After 30 min incubation at room temperature, the luminescence intensity in the plates was measured using a ViewLux plate reader (PerkinElmer).
For orientation: In qHTS, concentration-response curves come from the screen itself.
Consider `C1CCOC1`, for which the “activity change, negative = cytotoxicity” value is 4.39% [at 81.1 µM].

Take `CC(C)(CO)[C@@H](O)C(=O)NCCC(=O)O`: the “activity change, negative = cytotoxicity” value is 3.5% [at 81.1 µM].

Turning to `CCCCCCCCc1ccc(S(=O)(=O)O)cc1`, the Potency is 43.3 µM (active).

Consider `COc1ccc(S(=O)(=O)Nc2nnc(CC(C)C)s2)cc1`, for which the “activity change, negative = cytotoxicity” value is -3.85%.

As for `Cc1c(-c2ccccc2)oc2c(C(=O)OCCN3CCCCC3)cccc2c1=O`, the “activity change, negative = cytotoxicity” value is -13.6%.

Take `CC/C=C\CCOC(=O)C(C)C`: the “activity change, negative = cytotoxicity” value was 10.7%.

On to `CCc1cc2cc(OC)c(OC)cc2c(Cc2ccccc2)n1`, for which the “activity change, negative = cytotoxicity” value was 1.9%.

For `CCOC(=O)c1ccccc1O`, the “activity change, negative = cytotoxicity” value was 7.39%.

Consider `C=C(C)C(=O)OCCOP(=O)(O)O`, for which the “activity change, negative = cytotoxicity” value was 3.6% [at 81.1 µM].

In the case of `O=C(CC(=O)C(F)(F)F)c1ccccc1`, the “activity change, negative = cytotoxicity” value is -0.536% [at 81.1 µM].

As to `CN(C)C(=O)NC1(c2ccccc2)CCN(CCC[C@]2(c3ccc(Cl)c(Cl)c3)CCCN(C(=O)c3ccccc3)C2)CC1`, the Potency was 9.28 µM (active).

Take `CCCCCCCOC(=O)CCC`: the “activity change, negative = cytotoxicity” value was 0.503%.

`NC(Cc1ccc(F)cc1)C(=O)O` (stereo not given): the activity change, negative = cytotoxicity was -0.221% [at 5.95 µM].

Consider `CN1C(=O)CC(c2ccccc2)C1=O` (stereo not given), for which the “activity change, negative = cytotoxicity” value is 5.99%.

`NC1=NCC2c3ccccc3Cc3ccccc3N12` (stereo not given): the “activity change, negative = cytotoxicity” value was -15.3%.

In the case of `Cc1cc(S(=O)(=O)O)c(N)cc1Cl`, the “activity change, negative = cytotoxicity” value was 6.57% [at 81.1 µM].

For the compound `OCc1ccccc1O`, the “activity change, negative = cytotoxicity” value was 10.1%.

On to `COc1ccccc1OCC(O)COC(N)=O` (stereo not given), for which the “activity change, negative = cytotoxicity” value is -0.405%.

Consider `CCc1nnc(NS(=O)(=O)c2ccc(N)cc2)s1`, for which the “activity change, negative = cytotoxicity” value is 3.07%.

As to `C/C(=N\O)[C@@H](C)NCC(C)(C)CN[C@H](C)/C(C)=N/O`, the “activity change, negative = cytotoxicity” value was -29.2%.

`CCCC(CCC)(C(=O)OCC)C(=O)OCC`: the “activity change, negative = cytotoxicity” value is -1.53%.

As for `CNCCC(Oc1ccccc1OC)c1ccccc1` (stereo not given), the “activity change, negative = cytotoxicity” value was -10.9%.

Regarding `CC(C)CC(=O)OCc1ccccc1`, the “activity change, negative = cytotoxicity” value is -0.0561%.

Consider `CCOC(=O)[C@H](CCc1ccccc1)N[C@@H](C)C(=O)N1Cc2cc(OC)c(OC)cc2C[C@H]1C(=O)O`, for which the “activity change, negative = cytotoxicity” value is 0.821%.

Consider `CC(C)(C)C1CCCCC1=O` (stereo not given), for which the “activity change, negative = cytotoxicity” value is 0.667%.

In the case of `CN(C)CC[C@@H](c1ccc(Cl)cc1)c1ccccn1`, the “activity change, negative = cytotoxicity” value was -2.48%.

Regarding `O=C1CCCCC1C1CCCCC1` (stereo not given), the “activity change, negative = cytotoxicity” value is -12.2%.

Regarding `Oc1ccccc1C=NCc1ccccc1`, the “activity change, negative = cytotoxicity” value was -4.44%.

On to `CCC(=O)Nc1ccc(O)cc1`, for which the “activity change, negative = cytotoxicity” value is -0.0184%.

In the case of `Cc1cc2c(s1)Nc1ccccc1N=C2N1CCN(C)CC1`, the “activity change, negative = cytotoxicity” value is -17.4%.

On to `NCCCN1CCN(CCCN)CC1`, for which the “activity change, negative = cytotoxicity” value is -14.4%.

With `CC(C)CCCCCCc1ccc(OCCOCCO)cc1`, the “activity change, negative = cytotoxicity” value was -20.5% [at 81.1 µM].

Regarding `CN1CCN(c2c(F)cc3c(=O)c(C(=O)O)cn(CCF)c3c2F)CC1`, the “activity change, negative = cytotoxicity” value was 2.15%.

As to `CCCN(CCC)C(=O)C(CCC(=O)O)NC(=O)c1ccccc1` (stereo not given), the “activity change, negative = cytotoxicity” value is 7.43%.

Regarding `CCNCCO`, the “activity change, negative = cytotoxicity” value was -13.2%.

On to `N#CSCC(=O)O`, for which the “activity change, negative = cytotoxicity” value was 4.45%.

`Cc1ccc(C=O)s1`: the “activity change, negative = cytotoxicity” value is -2.71%.

As for `C=Cc1ccccc1`, the “activity change, negative = cytotoxicity” value was 0.504%.

In the case of `CC1=CC(=O)CC(C)(C)C1=O`, the “activity change, negative = cytotoxicity” value was 1.29% [at 81.1 µM].

`CCCCCCOc1ccc(N)cc1`: the “activity change, negative = cytotoxicity” value was -3.49%.
